According to PubChem BioAssay:
Unmarked numbers belong to inactive results. For some assays here: Results with a measured potency or affinity are listed apart. Calls of active or inactive are those of the source. Unless noted, no rule for the calls is given here.

Columns and labels:
[1] = antimalarial activity against Dd2 strain (AID 2302;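 active = growth inhibition above 50% at the single 2 µM test dose, taken to imply half-maximal potency below 2 µM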;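 also: 0% = DMSO untreated growth and 100% = chloroquine plus artemisinin killed control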); details: P. falciparum Dd2 in RBCs, LDH growth readout, 72 h; at 2 µM; stronger effect = higher value
[2] = HepG2 cytotoxicity, primary screen, cytotoxicity control for P. falciparum antimalarial project, cell-based, ATP luminescence (AID 2303;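 active = inhibition above 50%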;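 also: 0% = DMSO wells and 100% = digitonin-killed cells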); details: HepG2 viability, 24-48 h, at 10 µM, stronger effect = higher value
[3] = target: L-lactate dehydrogenase (Plasmodium falciparum (isolate CDC / Honduras)) (UniProt Q27743); assay: PfLDH activity inhibition – cell lysate, 3D7 strain, counter-screen for P. falciparum growth inhibition project (AID 2304);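 also: 0% = vehicle and 100% = reference inhibitor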; details: P. falciparum 3D7 crude extract, LDH APAD/NBT absorbance; at 2 µM; stronger effect = higher value
[4] = inhibition of 3D7 malaria parasite growth – strain 3D7 (AID 2306);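 also: 0% = DMSO wells and 100% = chloroquine plus artemisinin control wells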; details: P. falciparum 3D7 erythrocytic growth, LDH absorbance, 72 h; at 2 µM; stronger effect = higher value
[5] = target: Calcium-dependent protein kinase 1 (Plasmodium falciparum (isolate 3D7)) (UniProt P62344); assay: PfCDPK1 kinase inhibitors, biochemical, TCAMS library (AID 1159585; cut-off not given, nearly all actives have IC50 up to about 0.98 µM;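 also: inhibitors leave more ATP so luminescence rises with inhibition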); details: recombinant PfCDPK1, Kinase-Glo ATP depletion luminescence
[6] = target: Plasmodium falciparum protein kinase 6 (PK6, PF3D7_1337100) (UniProt Q8IDW1); assay: PfPK6 kinase inhibitors, biochemical, TCAMS library (AID 1159586); details: recombinant PfPK6, Kinase-Glo ATP depletion luminescence
[7] = target: Protein kinase 7 (PK7), Plasmodium falciparum 3D7 (PF3D7_0213400) (UniProt Q7YTF7); assay: inhibition of Plasmodium PK7 catalytic activity – biochemical, TCAMS antimalarial set, Kinase-Glo luminescence (AID 1159587); details: recombinant PfPK7, Kinase-Glo ATP depletion luminescence
[8] = target: Calcium-dependent protein kinase 4 (Plasmodium falciparum (isolate 3D7)) (UniProt Q8IBS5); assay: PfCDPK4 kinase inhibitors, biochemical, TCAMS library (AID 1159588; cut-off not given, nearly all actives have IC50 up to about 0.91 µM); details: recombinant PfCDPK4, Kinase-Glo ATP depletion luminescence
Chain of Calcium-dependent protein kinase 4 (Plasmodium falciparum (isolate 3D7)) (Q8IBS5 whole entry, looked up): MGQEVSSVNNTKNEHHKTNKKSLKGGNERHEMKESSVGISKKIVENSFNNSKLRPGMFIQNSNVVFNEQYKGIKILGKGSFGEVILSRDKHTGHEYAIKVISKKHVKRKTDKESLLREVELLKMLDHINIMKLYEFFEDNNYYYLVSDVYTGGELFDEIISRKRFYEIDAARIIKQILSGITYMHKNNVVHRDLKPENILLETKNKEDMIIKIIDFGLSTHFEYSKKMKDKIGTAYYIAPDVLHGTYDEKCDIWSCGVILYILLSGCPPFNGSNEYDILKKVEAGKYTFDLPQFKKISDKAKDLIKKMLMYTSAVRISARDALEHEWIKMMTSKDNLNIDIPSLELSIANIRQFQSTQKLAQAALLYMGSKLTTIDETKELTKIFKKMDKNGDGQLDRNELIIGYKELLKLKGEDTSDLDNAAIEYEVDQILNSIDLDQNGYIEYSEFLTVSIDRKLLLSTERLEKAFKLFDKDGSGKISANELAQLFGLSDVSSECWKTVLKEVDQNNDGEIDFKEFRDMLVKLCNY

Chain of Plasmodium falciparum protein kinase 6 (PK6, PF3D7_1337100) (Q8IDW1 1-305): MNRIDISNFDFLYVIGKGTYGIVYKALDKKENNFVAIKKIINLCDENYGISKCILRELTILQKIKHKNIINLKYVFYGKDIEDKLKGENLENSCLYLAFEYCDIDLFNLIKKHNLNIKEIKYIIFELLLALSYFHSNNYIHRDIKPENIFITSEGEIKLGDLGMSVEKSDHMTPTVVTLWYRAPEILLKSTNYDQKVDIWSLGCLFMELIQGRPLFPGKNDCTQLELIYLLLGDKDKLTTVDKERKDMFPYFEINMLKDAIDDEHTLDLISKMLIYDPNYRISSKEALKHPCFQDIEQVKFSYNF
Chain of L-lactate dehydrogenase (Plasmodium falciparum (isolate CDC / Honduras)) (Q27743 whole entry, looked up): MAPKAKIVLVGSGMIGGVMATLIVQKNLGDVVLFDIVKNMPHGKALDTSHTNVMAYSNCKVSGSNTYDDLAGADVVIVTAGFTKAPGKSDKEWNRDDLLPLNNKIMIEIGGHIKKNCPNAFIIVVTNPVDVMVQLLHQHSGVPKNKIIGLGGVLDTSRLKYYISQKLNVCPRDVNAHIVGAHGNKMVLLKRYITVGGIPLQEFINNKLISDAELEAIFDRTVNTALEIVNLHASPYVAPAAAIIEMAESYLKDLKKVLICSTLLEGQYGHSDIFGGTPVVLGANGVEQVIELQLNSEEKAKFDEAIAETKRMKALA
Chain of Protein kinase 7 (PK7), Plasmodium falciparum 3D7 (PF3D7_0213400) (Q7YTF7 1-343): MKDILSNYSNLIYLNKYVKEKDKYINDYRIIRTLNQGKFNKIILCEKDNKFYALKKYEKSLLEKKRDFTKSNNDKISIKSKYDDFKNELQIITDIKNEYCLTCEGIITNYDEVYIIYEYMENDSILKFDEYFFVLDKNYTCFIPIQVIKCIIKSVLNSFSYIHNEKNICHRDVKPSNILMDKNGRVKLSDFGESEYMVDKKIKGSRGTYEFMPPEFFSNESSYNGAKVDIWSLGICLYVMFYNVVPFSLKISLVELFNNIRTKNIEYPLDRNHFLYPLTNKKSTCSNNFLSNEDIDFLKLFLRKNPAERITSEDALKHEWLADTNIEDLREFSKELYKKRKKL
Chain of Calcium-dependent protein kinase 1 (Plasmodium falciparum (isolate 3D7)) (P62344 whole entry, looked up): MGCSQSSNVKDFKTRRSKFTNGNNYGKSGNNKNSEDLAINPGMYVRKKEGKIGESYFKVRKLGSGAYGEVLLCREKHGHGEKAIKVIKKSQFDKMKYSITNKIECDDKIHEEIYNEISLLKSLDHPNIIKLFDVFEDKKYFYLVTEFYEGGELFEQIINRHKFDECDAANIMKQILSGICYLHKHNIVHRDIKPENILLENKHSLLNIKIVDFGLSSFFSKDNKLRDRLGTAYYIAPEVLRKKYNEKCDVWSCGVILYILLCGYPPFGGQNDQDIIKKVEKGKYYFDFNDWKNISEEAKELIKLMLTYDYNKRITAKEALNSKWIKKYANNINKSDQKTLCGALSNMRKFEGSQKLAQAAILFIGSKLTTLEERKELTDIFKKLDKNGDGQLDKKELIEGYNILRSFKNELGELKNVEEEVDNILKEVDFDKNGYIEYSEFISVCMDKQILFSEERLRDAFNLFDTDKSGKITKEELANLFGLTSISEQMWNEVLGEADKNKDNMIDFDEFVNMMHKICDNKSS

Compound	growth inhibition [1]	inhibition [2]	inhibition [3]	growth inhibition [4]	outcome [5]	outcome [6]	outcome [7]	outcome [8]
Cc1cccc(CN2CCC(C(=O)Nc3ccc(-c4nc5ccccc5[nH]4)cc3)CC2)n1	3%	-9%	6%	96% (active)	inactive	inactive	inactive	inactive
CC(C)c1ccc(N(CC(=O)N/N=C/c2ccc(C(F)(F)F)cc2)S(=O)(=O)c2ccc(C(F)(F)F)cc2)cc1	44%	2%	3%	91% (active)	inactive	inactive	inactive	inactive
CC(C(=O)N1CCCC1)N1CCN(C(c2ccccc2)c2ccccc2)CC1 (stereo unspecified)	56% (active)	-2%	3%	82% (active)	inactive	inactive	inactive	inactive
O=C(Nc1ccc2c(c1)CN(Cc1ccc(N3CCCC3)o1)CCC2)c1cncs1	37%	15%	-2%	84% (active)	inactive	inactive	inactive	inactive
CCc1c(CCNCCCCCCNCCc2ccc(OC)cc2)ccc(OC)c1OC	-1%	16%	8%	98% (active)	inactive	inactive	inactive	inactive
CC(C)CCNc1nc(NCc2ccccc2)c2cc(O)ccc2n1	92% (active)	25%	3%	103% (active)	inactive	inactive	inactive	inactive
CCOc1ccc2nc(C)cc(NN=Cc3cccc(C)n3)c2c1	73% (active)	6%	0%	99% (active)	inactive	inactive	inactive	inactive
CCOC(=O)c1ccc(N2CCCCC2)c(NC(=O)C(Cl)(Cl)Cl)c1	97% (active)	11%	1%	96% (active)	inactive	inactive	inactive	inactive
CC1(C)N=C(N)N=C(N)N1c1ccc(Oc2ccccc2)cc1	3%	13%	-6%	98% (active)	inactive	inactive	inactive	inactive
CCN(CC)CCN(CCCc1ccc(-c2ccc(C(F)(F)F)cc2)cc1)C(=O)Cn1c(CCc2cccc(F)c2F)nc(=O)c2ccccc21	49%	37%	3%	101% (active)	inactive	inactive	inactive	inactive
Cc1ccc(C)c2sc(N3CCN(C(=O)c4ccc([N+](=O)[O-])o4)CC3)nc12	89% (active)	-2%	2%	96% (active)	inactive	inactive	inactive	inactive
CCc1ccc(NC(=O)c2ccc(CN3CCCN(Cc4cccc(O)c4)CC3)cc2)cc1	55% (active)	51% (active)	0%	100% (active)	inactive	inactive	inactive	inactive
Cn1nc(C(F)(F)F)c(-c2ccc(Br)cc2)c1NC(=O)Cc1ccccc1F	100% (active)	6%	-1%	102% (active)	inactive	inactive	inactive	inactive
Fc1ccc2nc(-c3cccc(-c4ccc(CN5CCN(CCN6CCOCC6)CC5)cc4)c3)[nH]c2c1	100% (active)	30%	-3%	101% (active)	inactive	inactive	inactive	inactive
CCOP(=O)(OCC)c1ccc(OC)c(-c2ccc[nH]2)c1	10%	-13%	-2%	95% (active)	inactive	inactive	inactive	inactive
Cc1nc(NCc2ccccc2)cc(NCC(O)c2ccc(O)cc2)n1 (stereo unspecified)	10%	5%	-2%	85% (active)	inactive	inactive	inactive	inactive
Cc1cc(=O)[nH]c(-n2nc(C)cc2NC(=O)C2(c3ccc(Cl)cc3)CCCC2)n1	97% (active)	30%	5%	96% (active)	inactive	inactive	inactive	inactive
CC1(C)N=C(N)N=C(N)N1OCOc1cc(Cl)c(Cl)cc1Cl	98% (active)	66% (active)	-3%	96% (active)	inactive	inactive	inactive	inactive
COc1cccc(C(=O)NC(C=Cc2ccccc2)c2cc(Cl)c3cccnc3c2O)c1 (stereo unspecified)	58% (active)	27%	-1%	95% (active)	inactive	inactive	inactive	inactive
O=C(Nc1ccc(CN2CCOCC2)cc1)c1ccc(-c2ccc(Br)cc2)o1	-4%	3%	-2%	92% (active)	inactive	inactive	inactive	inactive
CC(C)Sc1nc2c(c(=O)n1Cc1ccco1)C1(CCCCC1)Cc1ccccc1-2	99% (active)	10%	0%	100% (active)	inactive	inactive	inactive	inactive

Compound	growth inhibition [1]	inhibition [2]	inhibition [3]	growth inhibition [4]	outcome [5]	outcome [6]	outcome [7]	outcome [8]
FC(F)(F)c1cccc(NC(=S)NN=Cc2ccccn2)c1	99% (active)	29%	-7%	100% (active)	inactive	inactive	inactive	inactive
CCCCN(CCCC)Cc1cc(Nc2ccnc3cc(Cl)ccc23)ccc1O	87% (active)	67% (active)	-1%	102% (active)	inactive	inactive	inactive	inactive
Cc1nn(-c2ccccc2)c2c1C(c1ccc(C(C)C)cc1)N1C(=N2)N(Cc2ccccc2)c2ccccc21 (stereo unspecified)	37%	7%	-7%	95% (active)	inactive	inactive	inactive	inactive
COc1ccc(-n2cc(C(=O)c3cc(Br)ccc3O)cc(C#N)c2=O)cc1Cl	23%	29%	-5%	99% (active)	inactive	inactive	inactive	inactive
CC(C)NCc1ccc(-c2ccc(NC(=O)c3ccc(C#N)cc3)cc2)cc1	0%	23%	-2%	90% (active)	inactive	inactive	inactive	inactive
COc1ccc(-c2cnc3ccc(NCc4ccc(S(N)(=O)=O)cc4)nn23)cn1	98% (active)	16%	0%	98% (active)	inactive	inactive	inactive	inactive
CCOc1cc(C)ccc1C1CCN(CCCCNC(=O)c2cccc(-c3ccc(C(F)(F)F)cc3)c2)CC1	55% (active)	39%	2%	99% (active)	inactive	inactive	inactive	inactive
COc1cc2nc(N3CCC(CNC(=O)c4ccc(-c5ccc(-c6noc(C)n6)cc5)cc4)CC3)nc(N)c2cc1OC	100% (active)	96% (active)	1%	98% (active)	inactive	inactive	inactive	inactive
O=C(c1ccco1)N1CCN(c2ccc([N+](=O)[O-])c(NC3CC3)c2)CC1	99% (active)	-8%	0%	101% (active)	inactive	inactive	inactive	inactive
Cc1c(C)c2c(c(C)c1O)CCC(C)(CCC(=O)O)O2 (stereo unspecified)	-4%	8%	0%	96% (active)	inactive	inactive	inactive	inactive
O=C(NC1CCCc2ccccc21)[C@@H]1CCCN1C(=O)c1ccc(O)c(-c2ccc(Cl)c(Cl)c2)c1 (stereo partly specified)	99% (active)	-6%	-2%	99% (active)	inactive	inactive	inactive	inactive
Cc1cccc2[nH]c(-c3ccc(-c4cccc(NC(=O)c5cncn5C)c4)cc3)nc12	1%	2%	2%	100% (active)	inactive	inactive	inactive	inactive
CC(C)(C)Nc1cc(C2CC2)nc(-c2ccccn2)n1	75% (active)	-2%	-1%	88% (active)	inactive	inactive	inactive	inactive
CCOC(=O)c1c(C)n(-c2ccc(Cl)cc2)c2ccc(OC(=O)C=Cc3ccccc3)cc12	92% (active)	3%	-2%	99% (active)	inactive	inactive	inactive	inactive
COc1cc2nc(NCC3CCN(c4nc(N)c5cc(OC)c(OC)cc5n4)CC3)nc(N)c2cc1OC	73% (active)	12%	-2%	92% (active)	inactive	inactive	inactive	inactive
Fc1ccc2nc(-c3ccc(-c4ccc(CNCCN5CCNCC5)cc4)s3)[nH]c2c1	2%	24%	-1%	96% (active)	inactive	inactive	inactive	inactive
COc1ccc(Cc2cnc3nc(N)nc(N)c3c2C)cc1OC	97% (active)	–	-5%	93% (active)	inactive	inactive	inactive	inactive
O=C(CSc1nc(-c2ccccc2Cl)ns1)Nc1cccc(F)c1	81% (active)	-5%	-1%	93% (active)	inactive	inactive	inactive	inactive
CCCC(C)NC(=O)[C@H](Cc1ccccc1)NC(=O)c1ccc(O)c(-c2ccc(OC)cc2)c1 (stereo partly specified)	1%	12%	2%	85% (active)	inactive	inactive	inactive	inactive
Cc1[nH]c(C)c(-c2cccc(Oc3ccc(Cl)cc3)c2)c(=O)c1Br	97% (active)	–	4%	96% (active)	inactive	inactive	inactive	inactive
